Laboratory results taken from the supplement of paper PMC13380429.

Key:
[1] = system: Vero E6 infected with SARS-CoV-2; assay: morphology score (similarity to uninfected cells); higher = more like uninfected cells; conditions: 24 h
[2] = system: Vero E6 infected with SARS-CoV-2; assay: SARS-CoV-2 infection rate relative to infected DMSO; higher = more infection, active = 60 or less; conditions: 24 h

| SMILES | morphology score [1] | SARS-CoV-2 infection rate [2] |
| --- | --- | --- |
| O=C(O)c1c(Cl)c(Cl)c(Cl)c(Cl)c1-c1c2cc(I)c(=O)c(I)c-2oc2c(I)c(O)c(I)cc12 [rose-bengal] (0.833333 µM) | 0.318 | 98.2% (inactive) |
| COc1cc(N)c(Cl)cc1C(=O)NC1CCN(Cc2ccccc2)CC1 [clebopride] (10 µM) | -0.0118 | 110% (inactive) |
| N.N.O=C([O-])C[O-].[Pt+2] [nedaplatin] (10 µM) | 0.0896 | 102% (inactive) |
| Cc1ccccc1C(OCCN(C)C)c1ccccc1 (configuration not stated) [orphenadrine] (10 µM) | 0.316 | 87% (inactive) |
| CC(C)(O)CS(=O)(=O)Nc1ccc2c(c1)CCN(C(=O)COc1cccnc1)C2 [Nampt-IN-1] (10 µM) | -0.0571 | 104% (inactive) |
| COc1cc2c(cc1OC)CN(CCc1ccc(NC(=O)c3cc(OC)c(OC)cc3NC(=O)c3cnc4ccccc4c3)cc1)CC2 [tariquidar] (10 µM) | -0.0369 | 108% (inactive) |
| Nc1ccc(C(=O)Oc2ccccc2)c(O)c1 [phenyl-aminosalicylate] (10 µM) | 0.0987 | 104% (inactive) |
| COc1ccc(NC(=O)c2ccc(C(=N)N(C)C)cc2)c(C(=O)Nc2ccc(Cl)cn2)c1 [betrixaban] (10 µM) | 0.0893 | 91% (inactive) |
| O=C(NCCN1CCOCC1)c1ccc(Cl)cc1 [moclobemide] (10 µM) | 0.182 | 103% (inactive) |
| N#Cc1cccc(-c2c[nH]c3ncnc(N4CCOCC4)c23)c1 (10 µM) | 0.304 | 108% (inactive) |
| CCOC(=O)OC(C)OC1=C(C(=O)Nc2ccccn2)N(C)S(=O)(=O)c2ccccc21 (configuration not stated) [ampiroxicam] (10 µM) | -0.00273 | 102% (inactive) |
